AHR activator: AHR activators, primary screen, cell-based, luminescence, luciferase reporter, human; Aryl hydrocarbon receptor (Homo sapiens), P35869; AHR-responsive luciferase reporter cells; activation, % at 5 µM; 320,000 compounds, 2.5% hits; AID 2796, 2010; in the data active = activation above about 47%
NR0B1 inh: DAX1 (NR0B1) inhibitors, primary screen, cell-based, HEK293, Gal4-DAX1, luciferase luminescence; AID 504766, 2011; 340,000 compounds, 0.99% hits; HEK293 Gal4-DAX1 luciferase reporter; inhibition, % at 6.75 µM;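 active = inhibition above the mean over all tested compounds plus 3 SD, cut at about 4.2% in these data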;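 note: inhibition shows as a rise in luminescence from relieved DAX1 repression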
HSF1 inhib: HSF1 inhibitors in luciferase reporter cells, primary screen, cell-based, NIH3T3, luminescence | activity change, negative = inhibition, % at 7.5 µM (by protocol) | NIH3T3-HGL HSE-luciferase, MG132-induced, luminescence 8 h; stronger effect = lower value | 300,000 compounds, 0.77% hits | AID 2098, 2009;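 active = more than half of replicate wells show activity change below -50%, luminescence cut by over half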;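 note: luciferase reports HSF-1 transcriptional activity via heat shock element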
HSF-1 act: HSF-1 activators, primary screen, NIH3T3-HGL cells, MG132 stress, luminescence, single point. NIH3T3-HGL HSF-1 luciferase reporter, 8 h; 100% = twice DMSO control signal. AID 504408, 2011. activation, % at 9 µM. 300,000 compounds, 1.7% hits;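 active = mean replicate activation of at least 50% with a set share of replicates each reaching 50%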
HSP90 inh: HSP90 inhibitors, primary screen, cell lysate, luminescence; Heat shock protein HSP 90 (rabbit reticulocyte lysate; luciferase refolding); Rabbit reticulocyte lysate, luciferase refolding luminescence, 3 h; inhibition, % at 5.6 µM; 290,000 compounds, 0.91% hits; AID 1789, 2009;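 active = inhibition above the screen-wide mean plus 3 SD, computed separately per campaign, cut at about 16% in these data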;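 note: inhibitors lower the luminescence because luciferase stays unfolded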
GAA850 FXN act: FXN promoter activators, primary screen, cell-based, luciferase luminescence, HEK293 lucGAA850; HEK293 lucGAA850 FXN promoter luciferase reporter, 24 h; percent of 10 µM SAHA response; activation, % at 6 µM; 360,000 compounds, 0.56% hits; AID 540364, 2011;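 active = activation above the average of all compounds screened plus 3 SD, cutoff fixed separately per campaign, cut at about 7.5% in these data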
AHR act confirm: AHR activators, confirmation, cell-based, luminescence, luciferase reporter, human | 2,300 compounds, 87% hits | human cells, AHR-responsive luciferase reporter | activation, % at 9 µM | shares compounds with AHR activator; in the data active = activation above about 49%;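 note: HepG2 hepatoma cells carrying a DRE-driven firefly luciferase reporter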
PXR counter: human PXR activators, counter-screen for AHR activator project, cell-based, luciferase luminescence. shares compounds with AHR activator. cell-based PXR reporter. activation, % at 11.6 µM. 2,300 compounds, 88% hits; in the data active = activation above about 11%;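 note: human hepatoma DPX-2 cells expressing full-length human PXR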
Target sequence (O75469 whole entry, looked up): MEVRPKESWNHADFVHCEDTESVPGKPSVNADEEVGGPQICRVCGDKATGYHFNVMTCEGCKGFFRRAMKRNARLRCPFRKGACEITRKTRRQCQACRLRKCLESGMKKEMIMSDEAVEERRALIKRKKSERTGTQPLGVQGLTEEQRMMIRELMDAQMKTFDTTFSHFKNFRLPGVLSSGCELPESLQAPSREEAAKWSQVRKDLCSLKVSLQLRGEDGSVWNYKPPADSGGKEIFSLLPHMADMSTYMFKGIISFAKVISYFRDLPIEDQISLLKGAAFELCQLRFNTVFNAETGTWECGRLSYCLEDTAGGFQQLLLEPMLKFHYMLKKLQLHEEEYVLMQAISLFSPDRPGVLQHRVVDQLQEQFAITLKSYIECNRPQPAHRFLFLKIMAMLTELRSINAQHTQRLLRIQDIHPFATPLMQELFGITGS
Large screens that a line does not name were inactive (follow-up assays come after a bar, where shown). Sampled rows, rich in hits. Any-hit rate of the full collection: about 5.9%.

COc1cc(C(C)=O)ccc1OCC(O)CN1CCN(c2cc(C)cc(C)c2)CC1 (stereo not given)	none
CCOc1ccc2nc(NC(=O)CC3Oc4ccccc4NC3=O)sc2c1 (stereo not given)	none
CC(C)(C)C1CCC(C(=O)Nc2ccccc2N2CCOCC2)CC1 (stereo not given)	none (no result: HSF1 inhib, HSF-1 act, HSP90 inh)
COc1ccccc1NC(=O)c1ccc(C(=O)Nc2ccccc2OC)nc1	AHR activator 83.9 | AHR act confirm 102.9
O=C(/C=C/c1ccccn1)c1cc(Cl)cc(Cl)c1O	AHR activator 82.7 | AHR act confirm 112.8 | PXR counter 219.4
O=C(NNC(=O)c1sccc1-n1cccc1)c1ccc(F)cc1	AHR activator 112 | AHR act confirm inactive | PXR counter inactive
COc1cccc(CN(Cc2ccco2)C(c2ccc(F)cc2)c2nnnn2C(C)(C)C)c1 (stereo not given)	none
N/C(=N\OC(=O)c1ccccc1[N+](=O)[O-])c1ccccn1	none
CCN(/N=C/c1ccc(Cl)cc1)c1cc(=O)n(C)c(=O)[nH]1	AHR activator 121 | AHR act confirm 71
COc1cc(-c2nc3ccc(N4CCN(C)CC4)cc3[nH]2)cc(OC)c1OC	none
CCC(Oc1ccccc1OC)C(=O)Nc1ccc2c(c1)OCO2 (stereo not given)	AHR activator 115 | AHR act confirm 115 | PXR counter 56
COc1ccc(-c2csc(C)n2)cc1Br	none
N#C/C(=C\c1ccc(N2CCOCC2)cc1)c1ccccc1	none
Oc1c(C(Nc2ccccn2)c2ccccn2)ccc2cccnc12 (stereo not given)	none
O=C(NNC(=O)c1sccc1-n1cccc1)Nc1ccccc1	AHR activator 92 | AHR act confirm 126 | PXR counter 61
Cc1[nH]c(C(=O)N/N=C/c2ccc(C(=O)O)cc2)c(C)c1C(=O)N/N=C/c1ccc(C(=O)O)cc1	none
CCCn1c(-c2cccs2)nc2nc3ccccc3nc21	AHR activator 100 | AHR act confirm 147 | PXR counter 37
Clc1ccc(OCCn2ccnc2)c(Br)c1	none
O=C1c2ccccc2C(=O)C1C1=Nc2ccccc2NC(c2ccccc2)C1 (stereo not given)	none (no result: NR0B1 inh, GAA850 FXN act)
Cc1ccc(OCC(=O)N/N=C/c2cn[nH]c2-c2ccc(Cl)c(Cl)c2)cc1	none
Cc1[nH]c2ccccc2c1C(=O)CNc1nccs1	AHR activator 83.5 | AHR act confirm inactive | PXR counter 26.0
O=C(N/N=C\c1ccc(Cl)cc1)c1sccc1-n1cccc1	AHR activator 97 | AHR act confirm 124 | PXR counter 24
FC(F)(F)c1nnc(-c2ccccc2)nc1N1CCCC1	AHR activator 85.2 | AHR act confirm 130.7 | PXR counter 51.7
COc1ccc(S(=O)(=O)Nc2ccc3c(c2)C(=O)N([C@H](C)CO)C[C@H](C)[C@@H](CN(C)C(=O)Nc2c(C)noc2C)OCCCC[C@H](C)O3)cc1	none (no result: AHR activator, HSF1 inhib, HSF-1 act, HSP90 inh)
Cc1cnc(NC(=O)C2CC(=O)N(c3ccc4c(c3)OCCO4)C2)s1 (stereo not given)	none (no result: HSF1 inhib, HSF-1 act, HSP90 inh)
Cc1ccc(OCCNC(=O)/C=C/c2ccco2)cc1C	none
O=C(N/N=C/c1ccc(-n2ccnc2)cc1)c1cccs1	AHR activator 97 | AHR act confirm 65 | PXR counter 23
O=C(Nc1ccccc1OC(=O)c1ccc(Cl)cc1)c1ccc(Cl)cc1	AHR activator 79.5 | AHR act confirm 83.4
